Measured values: PubChem BioAssay (EPA / NIEHS)
Results filed as inconclusive are left out. Calls of active or inactive are those of the source. The calls were made as follows: active = hit-call score of the fitted dose curve at least 0.9, where 1 is the maximum; inconclusive = response in the unintended direction; inactive = score below 0.9.

Tests used:
[1] = TOX21_p53_BLA_p2_viability: Viability Assessment in the Tox21 HCT-116 p53 Agonism Beta-lactamase Assay, Phase 2 (AID 2283591);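 also: compound exposure lasted 16 h at 37 °C; actives lower the ATP signal meaning cytotoxicity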
Method in brief: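 HCT116 p53-bla cells, 4000/well, dosed after 5 h plating (217-fold dilution of DMSO stocks) and incubated 16 h at 37C. Viability taken as cellular ATP by CellTiter-Glo luminescence after 30 min RT; signal loss marks cytotoxicity.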

[2] = molecular target: Cellular tumor antigen p53 (Homo sapiens) (UniProt P04637); experiment: TOX21_p53_BLA_p2_ratio: Tox21 HCT-116 p53 Agonism Beta-lactamase Assay, Ratio, Phase 2 (AID 2283592)
Cellular tumor antigen p53 (Homo sapiens), sequence (P04637 whole entry, looked up): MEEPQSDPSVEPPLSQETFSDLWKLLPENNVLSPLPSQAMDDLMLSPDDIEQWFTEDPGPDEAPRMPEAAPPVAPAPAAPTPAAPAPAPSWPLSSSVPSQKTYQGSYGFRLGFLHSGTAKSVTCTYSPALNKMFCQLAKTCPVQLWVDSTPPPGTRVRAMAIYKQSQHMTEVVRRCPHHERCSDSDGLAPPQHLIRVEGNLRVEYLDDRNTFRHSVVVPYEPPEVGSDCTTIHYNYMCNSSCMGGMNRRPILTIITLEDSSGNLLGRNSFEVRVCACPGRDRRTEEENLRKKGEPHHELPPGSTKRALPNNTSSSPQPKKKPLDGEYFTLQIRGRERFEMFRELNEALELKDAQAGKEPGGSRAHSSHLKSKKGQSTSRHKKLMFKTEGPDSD
Method in brief: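 Ratio endpoint: beta-lactamase cleavage of CCF4-AM, blue (460 nm) over green (530 nm). HCT116 reporter line; 16 h treatment, 37C; substrate 2 h RT.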

[3] = TOX21_p53_BLA_p3_viability: Viability Assessment in the Tox21 HCT-116 p53 Agonism Beta-lactamase Assay, Phase 3 (AID 2283593);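 also: cells exposed to compound for 16 h before reading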
Method in brief: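 HCT116 cells, 4000/well, dosed 5 h after plating by pin transfer (217-fold dilution from DMSO stock) and incubated 16 h at 37C, 5% CO2. Viability read as ATP luminescence with CellTiter-Glo after 30 min at room temperature.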

[4] = molecular target: Cellular tumor antigen p53 (Homo sapiens) (UniProt P04637); experiment: TOX21_p53_BLA_p3_ratio: Tox21 HCT-116 p53 Agonism Beta-lactamase Assay, Ratio, Phase 3 (AID 2283596)
Method in brief: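 Cells were seeded at 4000/well, rested 5 h at 37C, then dosed with DMSO compound solutions (217-fold dilution) for 16 h. CCF4-AM substrate was loaded for 2 h at room temperature, and the 460/530 nm emission ratio was fitted for gain of signal versus DMSO.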

[5] = TOX21_p53_BLA_p4_viability: Viability Assessment in the Tox21 HCT-116 p53 Agonism Beta-lactamase Assay, Phase 4 (AID 2283597);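 also: hits lower the luminescence signal meaning cytotoxicity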
Method in brief: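 Cytotoxicity was inferred from loss of CellTiter-Glo luminescence. HCT116 cells had been dosed with compounds after 5 h plating, incubated 16 h at 37C and 5% CO2, and exposed to the CCF4-AM substrate for 2 h.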

[6] = molecular target: Cellular tumor antigen p53 (Homo sapiens) (UniProt P04637); experiment: TOX21_p53_BLA_p5_ratio: Tox21 HCT-116 p53 Agonism Beta-lactamase Assay, Ratio, Phase 5 (AID 2283599)
Method in brief: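 HCT-116 p53-bla cells (4000/well) plated 5 h, dosed with compound (217-fold DMSO dilution) for 16 h at 37 C; CCF4-AM substrate 2 h at room temperature. Activity is the 460/530 nm emission ratio (405 nm excitation), fitted in gain-of-signal direction versus DMSO.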

[7] = TOX21_p53_BLA_p5_viability: Viability Assessment in the Tox21 HCT-116 p53 Agonism Beta-lactamase Assay, Phase 5 (AID 2283600)
Method in brief: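 Luciferase-coupled ATP quantitation of cells treated for 16 h (37C, 5% CO2) with test chemicals delivered in DMSO via a 217-fold dilution; 4000 cells/well; reagent incubated 30 min at room temperature before luminescence reading.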

[8] = molecular target: Cellular tumor antigen p53 (Homo sapiens) (UniProt P04637); experiment: TOX21_p53_BLA_p4_ratio: Tox21 HCT-116 p53 Agonism Beta-lactamase Assay, Ratio, Phase 4 (AID 2283601)
Method in brief: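 HCT-116 p53 beta-lactamase reporter cells (4000/well) preincubated 5 h, then compound (217-fold dilution of DMSO stock) for 16 h at 37C. CCF4-AM substrate added 2 h at room temperature; 460/530 nm emission ratio fitted upward versus DMSO.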

Row | SMILES | AC50 [1] | outcome [2] | AC50 [3] | outcome [4] | AC50 [5] | AC50 [6] | outcome [7] | AC50 [8] | AC50 [2] | outcome [3] | outcome [6] | outcome [1] | AC50 [4] | outcome [5] | outcome [8] | AC50 [7]
1 | Cc1ccc2c(Cl)cc(Cl)c(O)c2n1 | 7.81 µM (active) | inactive | 12.2 µM (active) | inactive | 13.7 µM (active) | 25.9 µM (active) | inactive | 33.1 µM (active) | – | – | – | – | – | – | – | –
2 | CNCC[C@H](Oc1cccc2ccccc12)c1cccs1 | 35.4 µM (active) | – | – | inactive | 35.4 µM (active) | – | inactive | 43.7 µM (active) | 43.5 µM (active) | inactive | inactive | – | – | – | – | –
3 | CCCCC(=O)OCC(=O)[C@]1(O)Cc2c(O)c3c(c(O)c2[C@@H](O[C@H]2C[C@H](NC(=O)C(F)(F)F)[C@H](O)[C@H](C)O2)C1)C(=O)c1c(OC)cccc1C3=O | – | – | – | – | – | 7.73 µM (active) | inactive | 5.24 µM (active) | 7.68 µM (active) | inactive | – | inactive | 8.58 µM (active) | inactive | – | –
4 | Nc1ccc(C(=O)Oc2ccccc2)c(O)c1 | – | inactive | – | inactive | – | – | inactive | – | – | inactive | inactive | inactive | – | inactive | inactive | –
5 | O=C(O)c1ccccc1[N+](=O)[O-] | – | – | – | inactive | – | 86.4 µM (active) | inactive | – | 73.7 µM (active) | inactive | – | inactive | – | inactive | inactive | –
6 | O=C(O)C[C@H](NC(=O)OCc1ccccc1)C(=O)O | – | inactive | – | inactive | – | – | inactive | – | – | inactive | inactive | inactive | – | inactive | inactive | –
7 | CCOc1ccc([N+](=O)[O-])cc1 | – | inactive | 70.9 µM (active) | – | 46.7 µM (active) | 84.9 µM (active) | – | 81.5 µM (active) | – | – | – | inactive | 80.9 µM (active) | – | – | 61.1 µM (active)
8 | CC1=C(/C=C/C(C)=C/C=C/C(C)=C/C=C/C=C(C)/C=C/C=C(C)/C=C/C2=C(C)C[C@@H](O)CC2(C)C)C(C)(C)C[C@H](O)C1 | 40.1 µM (active) | – | – | – | 36.6 µM (active) | 38.8 µM (active) | – | 36.4 µM (active) | 38.8 µM (active) | inactive | – | – | 33.8 µM (active) | – | – | 43.2 µM (active)
9 | NC(=O)c1ccccc1C(N)=O | – | – | – | inactive | – | 73.1 µM (active) | inactive | – | 72.7 µM (active) | inactive | – | inactive | – | inactive | inactive | –
10 | Cc1ccccn1 | – | inactive | – | inactive | – | – | inactive | – | – | inactive | inactive | inactive | – | inactive | inactive | –
11 | O=C1c2ccccc2C(=O)C1(O)O | 88.5 µM (active) | – | 63.8 µM (active) | – | 60.2 µM (active) | 29 µM (active) | inactive | 36.3 µM (active) | 31.8 µM (active) | – | – | – | 22.8 µM (active) | – | – | –
12 | CC[C@H](C)[C@H]1O[C@]2(CC[C@@H]1C)C[C@@H]1C[C@@H](C/C=C(\C)[C@@H](O[C@H]3C[C@H](OC)[C@@H](O[C@H]4C[C@H](OC)[C@@H](O)[C@H](C)O4)[C@H](C)O3)[C@@H](C)/C=C/C=C3\CO[C@@H]4[C@H](O)C(C)=C[C@@H](C(=O)O1)[C@]34O)O2 | 5.51 µM (active) | – | 6.87 µM (active) | – | 6.4 µM (active) | 8.8 µM (active) | – | 9.63 µM (active) | 17.6 µM (active) | – | – | – | 14.5 µM (active) | – | – | 7.23 µM (active)
13 | C[C@H]1O[C@@H](n2cc(F)c(=O)[nH]c2=O)[C@H](O)[C@@H]1O | 17.9 µM (active) | – | 15.5 µM (active) | – | – | 24.4 µM (active) | inactive | 27.5 µM (active) | 23 µM (active) | – | – | – | 20.7 µM (active) | inactive | – | –
14 | COc1ccccc1/C=C/C=O | – | inactive | – | inactive | – | – | inactive | – | – | inactive | inactive | inactive | – | inactive | inactive | –
15 | CNc1ccc(O)cc1 | – | inactive | 82 µM (active) | inactive | – | – | – | – | – | – | inactive | inactive | – | inactive | inactive | 78 µM (active)
16 | COc1ccc(CN2CCN(C(c3ccc(F)cc3)c3ccc(F)cc3)CC2)c(OC)c1OC | 23 µM (active) | inactive | 23 µM (active) | inactive | 23 µM (active) | – | inactive | – | – | – | inactive | – | – | – | inactive | –
17 | CCN(CC)CCOc1ccc(Cc2ccccc2)cc1 | 42.2 µM (active) | inactive | – | inactive | 33.8 µM (active) | – | inactive | – | – | inactive | inactive | – | – | – | inactive | –
18 | O=S(c1cc(Cl)cc(Cl)c1O)c1cc(Cl)cc(Cl)c1O | – | – | – | – | – | – | inactive | 15.1 µM (active) | 16.2 µM (active) | inactive | inactive | inactive | 6.85 µM (active) | inactive | – | –
19 | O=[N+]([O-])c1ccc(O)c2ncccc12 | – | inactive | – | inactive | 23 µM (active) | – | inactive | – | – | inactive | inactive | inactive | – | – | inactive | –
20 | C/C(=C(\CCOC(=O)c1ccccc1)SS/C(CCOC(=O)c1ccccc1)=C(/C)N(C=O)Cc1cnc(C)nc1N)N(C=O)Cc1cnc(C)nc1N | – | inactive | – | inactive | – | – | inactive | – | – | inactive | inactive | inactive | – | inactive | inactive | –
